# PubChem BioAssay (NCI)
# Where “and” joins values, the source holds several entries; their conditions need not be identical. Equal values may be shown once. About 79,000 compounds went through this panel and 15% of them were active in at least one assay; those are over-represented in the sample as a whole. The source holds several records for some structures; these can differ, active in one and inactive in another. Calls of active or inactive are those of the source. No stated cut-off is given here; in the data, active means growth inhibition above about 70%; inactive means the rest.
# Columns and labels:
# [1] = NCI Yeast Anticancer Drug Screen. Data for the rad50 strain (AID 155);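 further: 0% = growth of vehicle-only cultures of the same strain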; settings: S. cerevisiae rad50 strain growth inhibition, stronger effect = higher value
# Procedure, shortened: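 Compounds were tested on a yeast strain with an engineered DNA damage repair alteration; the reported value is growth inhibition normalised to vehicle treatment.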
# [2] = NCI Yeast Anticancer Drug Screen. Data for the mec2-1 strain (AID 157); settings: S. cerevisiae mec2-1 strain, stronger effect = higher value
# Procedure, shortened: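 Cells of the genetically defined mec2-1 yeast strain are incubated with test compound. Inhibition of growth is calculated against vehicle-treated controls.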
# [3] = NCI Yeast Anticancer Drug Screen. Data for the sgs1 mgt1 strain (AID 161);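 further: 0% = growth of cultures given vehicle only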; settings: S. cerevisiae sgs1 mgt1 strain, stronger effect = higher value
# Procedure, shortened: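 Genetically altered yeast, compound exposure, growth inhibition relative to vehicle.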
# [4] = NCI Yeast Anticancer Drug Screen. Data for the cln2 rad14 strain (AID 165);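 further: 0% = growth equal to vehicle treated cultures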; settings: S. cerevisiae cln2 rad14 strain, stronger effect = higher value
# Procedure, shortened: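 The screen exposed genetically defined yeast (cln2 rad14) to test compounds and scored growth inhibition relative to vehicle-treated controls.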
# [5] = NCI Yeast Anticancer Drug Screen. Data for the bub3 strain (AID 167); settings: S. cerevisiae bub3 mutant strain, stronger effect = higher value
# Procedure, shortened: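 Growth of a checkpoint-deficient yeast mutant is measured after compound exposure. Values represent inhibition relative to vehicle.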
# [6] = NCI Yeast Anticancer Drug Screen. Data for the mlh1 rad18 strain (AID 175); settings: S. cerevisiae mlh1 rad18 strain growth inhibition, stronger effect = higher value
# Procedure, shortened: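 Compound-treated yeast growth, normalised to vehicle controls. Strain bears defined DNA repair mutations.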
# [7] = at 5.0 µM (retest, dose inferred, filed as 0.5)
# [8] = at 50.0 µM (retest, dose inferred, filed as 5.0)
Compound,"growth inhibition [1, 7]","growth inhibition [1, 8]",growth inhibition ([1]; at 50.0 µM),"growth inhibition [2, 7]","growth inhibition [2, 8]",growth inhibition ([2]; at 50.0 µM),"growth inhibition [3, 7]","growth inhibition [3, 8]",growth inhibition ([3]; at 50.0 µM),"growth inhibition [4, 7]","growth inhibition [4, 8]",growth inhibition ([4]; at 50.0 µM),"growth inhibition [5, 7]","growth inhibition [5, 8]",growth inhibition ([5]; at 50.0 µM),"growth inhibition [6, 7]","growth inhibition [6, 8]",growth inhibition ([6]; at 50.0 µM)
CCC[CH2][Sn]1([CH2]CCC)[O]C(=O)c2cc(C)ccc2[O]1,82% (active),97% (active),88.8% (active),89% (active),98% (active),90.8% (active),86% (active),98% (active),91.5% (active),71% (active),97% (active),89.3% (active),91% (active),98% (active),90.6% (active),91% (active),98% (active),89% (active)
COC(=O)C1=C(C(=O)OC)[C]([Hg][CH3])(C(C)=O)N=N1 (configuration not stated),99% (active),99% (active),99.6% (active),99% (active),99% (active),99.5% (active),99% (active),99% (active),99.8% (active),99% (active),99% (active),99.5% (active),99% (active),98% (active),99.2% (active),99% (active),99% (active),99.5% (active)
CCC/C=[CH]/[Hg][Cl],99% (active),99% (active),99.2% (active),100% (active),100% (active),99.5% (active),100% (active),99% (active),99.5% (active),97% (active),99% (active),99.3% (active),99% (active),99% (active),99.4% (active),100% (active),99% (active),99.4% (active)
CCOC(=O)c1ccccc1N,6% (inactive),4% (inactive),-2.65% (inactive),2% (inactive),1% (inactive),1.2% (inactive),-10% (inactive),1% (inactive),-5.7% (inactive),2% (inactive),-4% (inactive),45.8% (inactive),0% (inactive),6% (inactive),7.7% (inactive),-1% (inactive),4% (inactive),-17.9% (inactive)
[Br][Ni][Br].c1ccc(CN2CCN(Cc3ccccc3)CCN(Cc3ccccc3)CCN(Cc3ccccc3)CC2)cc1,0% (inactive),82% (active),96.7% (active),0% (inactive),62% (inactive),98.3% (active),-2% (inactive),65% (inactive),97.6% (active),-2% (inactive),78% (active),98.2% (active),3% (inactive),92% (active),98.5% (active),3% (inactive),92% (active),98.2% (active)
CCC[CH2][Sn]1([CH2]CCC)[O]Cc2nc(C)ccc2[O]1,27% (inactive),92% (active),77.5% (active),29% (inactive),96% (active),81.8% (active),40% (inactive),96% (active),80% (active),15% (inactive),93% (active),71.9% (active),33% (inactive),96% (active),83.7% (active),40% (inactive),96% (active),85.5% (active)
CCOP(=O)(CP(=O)(OCC)OCC)OCC.[Cl][Sn]([Cl])([c]1ccccc1)[c]1ccccc1,11% (inactive),99% (active),98.8% (active),-4% (inactive),99% (active),98.9% (active),7% (inactive),97% (active),99.1% (active),7% (inactive),96% (active),98.1% (active),19% (inactive),98% (active),97.8% (active),1% (inactive),98% (active),99% (active)
CN(C)CC(Cl)CCl (configuration not stated),19% (inactive),86% (active),88.9% (active),-1% (inactive),71% (active),80.2% (active),14% (inactive),75% (active),43.5% (inactive),-4% (inactive),64% (inactive),55.9% (inactive),-8% (inactive),8% (inactive),9.25% (inactive),15% (inactive),82% (active),49.5% (inactive)
COC(=O)C1=C(C)NC(=S)NC1c1ccc(N(CCCl)CCCl)cc1Cl (configuration not stated),10% (inactive),94% (active),51.1% (inactive),-28% (inactive),96% (active),86.7% (active),1% (inactive),95% (active),86.2% (active),-8% (inactive),92% (active),61.9% (inactive),81% (active),97% (active),96.5% (active),13% (inactive),94% (active),91.3% (active)
Nc1nc(N)c(-c2ccc(Cl)c(Cl)c2)c(CCc2ccc(CNC(=O)c3ccc(S(=O)(=O)F)cc3)cc2)n1,-4% (inactive),87% (active),46.7% (inactive),3% (inactive),66% (inactive),96.5% (active),6% (inactive),98% (active),44% (inactive),-14% (inactive),88% (active),74.6% (active),-17% (inactive),54% (inactive),68.9% (inactive),22% (inactive),96% (active),76.2% (active)
CC(C)(C)C[CH2][Hg][Cl],99% (active),99% (active),99.2% (active),100% (active),99% (active),99.7% (active),100% (active),100% (active),99.5% (active),99% (active),100% (active),99.5% (active),99% (active),99% (active),99.6% (active),100% (active),100% (active),99.5% (active)
COC1=C(N2CC2)C(=O)C(OC)=C(N2CC2)C1=O,95% (active),97% (active),98.3% (active),95% (active),98% (active),97.8% (active),90% (active),97% (active),98.2% (active),91% (active),98% (active),98.8% (active),49% (inactive),98% (active),97.1% (active),96% (active),98% (active),97.6% (active)
CCCNC(=O)Nc1ccc2c(c1)Cc1cc(N(CCCl)CCCl)ccc1-2,2% (inactive),32% (inactive),39.1% (inactive),0% (inactive),16% (inactive),23.1% (inactive),-4% (inactive),73% (active),37.3% (inactive),3% (inactive),-1% (inactive),24.9% (inactive),6% (inactive),86% (active),76.5% (active),3% (inactive),52% (inactive),31.2% (inactive)
C=Cc1cc(OC)c2c(c1)c(=O)oc1c2cc(OC)c2c(O)ccc(C3OC(C)C(O)C(C)(O)C3O)c21 (configuration not stated),96% (active),97% (active),90.8% (active),97% (active),97% (active),91.8% (active),97% (active),98% (active),90.3% (active),97% (active),97% (active),90.1% (active),97% (active),98% (active),89.4% (active),96% (active),96% (active),89.9% (active)
O=C(O)CCCC1CCCCC1,0% (inactive),39% (inactive),55.1% (inactive) and 57% (inactive),-2% (inactive),21% (inactive),37.4% (inactive) and 12.7% (inactive),4% (inactive),43% (inactive),43% (inactive) and 44.3% (inactive),4% (inactive),27% (inactive),38.4% (inactive) and 46.7% (inactive),-1% (inactive),52% (inactive),30.5% (inactive) and 62.9% (inactive),2% (inactive),51% (inactive),8.95% (inactive) and 79.8% (active)
COc1cc(C(c2c(O)c3ccccc3oc2=O)c2c(O)c3ccccc3oc2=O)cc(OC)c1O,4% (inactive),20% (inactive),75% (active),-2% (inactive),19% (inactive),44.3% (inactive),-2% (inactive),12% (inactive),54.7% (inactive),0% (inactive),0% (inactive),70.8% (active),-5% (inactive),-10% (inactive),50% (inactive),-7% (inactive),2% (inactive),90.6% (active)
COc1cc(C=Nc2cc[c]([Hg][O]C(C)=O)cc2)ccc1O,4% (inactive),23% (inactive),99.5% (active),-1% (inactive),67% (inactive),99.5% (active),2% (inactive),67% (inactive),99.4% (active),-4% (inactive),22% (inactive),99.3% (active),3% (inactive),75% (active),99.3% (active),0% (inactive),56% (inactive),99.3% (active)
CCCCCCCCCCCCN1CC1,-26% (inactive),26% (inactive),91% (active),-38% (inactive),-7% (inactive),68% (inactive),-10% (inactive),47% (inactive),58.5% (inactive),-23% (inactive),-2% (inactive),59.5% (inactive),1% (inactive),44% (inactive),82% (active),-70% (inactive),-17% (inactive),67.1% (inactive)
C[CH2][Sn]([Cl])([CH2]C)[O][Sn]([CH2]C)([CH2]C)[O][Sn]([Cl])([CH2]C)[CH2]C,16% (inactive),79% (active),76% (active),19% (inactive),84% (active),81% (active),-17% (inactive),89% (active),86.3% (active),15% (inactive),90% (active),82.2% (active),12% (inactive),89% (active),83.2% (active),11% (inactive),77% (active),81.4% (active)
